In PubChem BioAssay (EPA / NIEHS):
Results filed as inconclusive are left out. Calls of active or inactive are those of the source. The calls were made as follows: active = hit-call score of the fitted dose curve at least 0.9, where 1 is the maximum; inconclusive = response in the unintended direction; inactive = score below 0.9.

Tests used:
[1] = STM_H9_NormalizedViability: Cytotoxicity Assessment at 120 hours in the Stemina devTOX quickPredict H9 human embryonic stem cell (hESC)-based Assay (AID 2283784)
In short: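 CellTiter-Fluor RFU, background-subtracted, expressed relative to 0.1% DMSO neutral control by plate. Pluripotent H9 cells; treatment with daily re-dosing. Plates carried 1uM methotrexate (positive) and 5 nM methotrexate (negative) references.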

[2] = target: Estrogen receptor beta (Homo sapiens) (UniProt Q92731); test: ATG_hERb_XSP1: Attagene TRANS-FACTORIAL Multi-Species (XSP1) HepG2 Assay for human Estrogen Receptor (ESR2) (AID 2283788)
In short: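 HepG2 cells transiently transfected with multiplexed GAL4-UAS reporter units carrying chimeric human ERβ-Gal4; 24 h compound exposure with 3 nM 6-alpha-fluorotestosterone present. Reporter mRNA quantified by RT-PCR, FAM labelling and capillary electrophoresis; gain-of-signal fitted versus DMSO.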

[3] = ATG_M_06_XSP1: Attagene TRANS-FACTORIAL Multi-Species (XSP1) HepG2 Assay for M06 Transcription Factor (Internal Marker) (AID 2283790)
In short: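 This background-control readout tracks M06 reporter mRNA, measured by RT-PCR and capillary electrophoresis. HepG2 cells transiently carrying the GAL4-UAS reporter panel were dosed for 24 h with 3 nM 6-alpha-fluorotestosterone added for partial AR stimulation; increases were scored relative to DMSO.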

[4] = ATG_M_61_XSP1: Attagene TRANS-FACTORIAL Multi-Species (XSP1) HepG2 Assay for M61 Transcription Factor (Internal Marker) (AID 2283797)
In short: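 Background-control readout: reporter transcripts measured by RT-PCR and capillary electrophoresis 24 h after dosing transiently transfected HepG2 multi-reporter cells, with 3 nM 6-alpha-fluorotestosterone present. Fitted in the positive direction relative to DMSO.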

[5] = target: Peroxisome proliferator-activated receptor gamma (Homo sapiens) (UniProt P37231); test: ATG_hPPARg_XSP1: Attagene TRANS-FACTORIAL Multi-Species (XSP1) HepG2 Assay for human Peroxisome Proliferator-activated Receptor gamma (PPARg) (AID 2283800)
In short: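 Reporter mRNA induction, measured by RT-PCR with capillary electrophoresis 24 h after dosing, scored as gain over DMSO. Transfected HepG2 cells express exogenous NR-Gal4 chimeras driving GAL4-UAS reporters; medium includes 3 nM 6-alpha-fluorotestosterone.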

[6] = tested on: zebrafish Peroxisome Proliferator-activated Receptor gamma (PPARg), gene 557037; test: ATG_zfPPARg_XSP1: Attagene TRANS-FACTORIAL Multi-Species (XSP1) HepG2 Assay for zebrafish Peroxisome Proliferator-activated Receptor gamma (PPARg) (AID 2283801)
In short: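 Trans-activation readout of chimeric zebrafish PPARg–GAL4 in transiently transfected human HepG2 cells, 24 h chemical exposure (medium includes 3 nM 6-alpha-fluorotestosterone). Reporter transcripts measured by RT-PCR and capillary electrophoresis, fitted as gain over DMSO.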

[7] = target: mouse Peroxisome Proliferator-activated Receptor gamma (PPARg), Pparg (gene 19016) (UniProt P37238); test: ATG_mPPARg_XSP1: Attagene TRANS-FACTORIAL Multi-Species (XSP1) HepG2 Assay for mouse Peroxisome Proliferator-activated Receptor gamma (PPARg) (AID 2283802)
In short: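 Readout is reporter mRNA induction, measured by RT-PCR with 6-FAM labelling, HpaI digestion and capillary electrophoresis, 24 h post-dose relative to DMSO. Transient multi-reporter transfection of human HepG2 with mouse PPARg–GAL4 fusion; 3 nM 6-alpha-fluorotestosterone included.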

[8] = target: Nuclear receptor subfamily 1 group I member 2 (Mus musculus) (UniProt O54915); test: ATG_mPXR_XSP1: Attagene TRANS-FACTORIAL Multi-Species (XSP1) HepG2 Assay for mouse Pregnane X Receptor (PXR) (AID 2283803)
In short: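 Transiently transfected HepG2 cells expressing a receptor-Gal4 chimera drive a GAL4-UAS reporter; 3 nM 6-alpha-fluorotestosterone included. Reporter mRNA read 24 h post-dose by RT-PCR and capillary electrophoresis; gain of signal relative to DMSO.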

[9] = tested on: turtle Thyroid Hormone Receptor, alpha (TRa), gene 101949057; test: ATG_trTRa_XSP1: Attagene TRANS-FACTORIAL Multi-Species (XSP1) HepG2 Assay for turtle Thyroid Hormone Receptor, alpha (TRa) (AID 2283806)
In short: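 After 24 h chemical exposure, reporter transcripts were measured by RT-PCR with fluorescent primer extension, HpaI digestion and capillary electrophoresis. Cells were transiently transfected HepG2 expressing exogenous NR-Gal4 chimeras; medium contained 3 nM 6-alpha-fluorotestosterone; fitted upward relative to DMSO.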

[10] = target: zebrafish Thyroid Hormone Receptor beta (TRb), thrb (gene 30607) (UniProt Q9PVE4); test: ATG_zfTRb_XSP1: Attagene TRANS-FACTORIAL Multi-Species (XSP1) HepG2 Assay for zebrafish Thyroid Hormone Receptor beta (TRb) (AID 2283809)
In short: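 HepG2 cells transiently transfected with multiplexed GAL4-UAS reporter units expressing chimeric zebrafish TRb–Gal4. Dosed 24 h with 3 nM 6-alpha-fluorotestosterone present; reporter mRNA measured by RT-PCR, HpaI digestion and capillary electrophoresis; gain of signal versus DMSO.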

AR (gene 367) = AR (gene 367) (UniProt P10275); test: ACEA_AR_antagonist_80hr: ACEA Biosciences xCELLigence Real-Time Cell Analysis on Androgen Receptor Antagonism for Proliferation (AID 2283787);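 also: 22Rv1 human prostate cancer cells with growth followed by electrical impedance; hits lower the impedance growth signal relative to DMSO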
In short: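 Impedance-based real-time growth of 22Rv1 prostate cells, read 80 h after dosing. Eight concentrations, 1:4 series, top 100 uM final (0.5% DMSO), n = 2; signal decrease scored against DMSO.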

[11] = target: GAL4 Transcription Factor (Internal Marker), GAL4 (gene 855828) (UniProt P04386); test: ATG_GAL4_XSP1: Attagene TRANS-FACTORIAL Multi-Species (XSP1) HepG2 Assay for GAL4 Transcription Factor (Internal Marker) (AID 2283789)
In short: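 This background-control endpoint measures GAL4-driven reporter mRNA via RT-PCR and capillary electrophoresis of labelled fragments. Transiently transfected HepG2 cells were treated 24 h, with 3 nM 6-alpha-fluorotestosterone included, and gain-of-signal was fitted against DMSO.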

[12] = target: frog Thyroid hormone Receptor alpha (TRa), thra-a (gene 397942) (UniProt P15204); test: ATG_frTRa_XSP1: Attagene TRANS-FACTORIAL Multi-Species (XSP1) HepG2 Assay for frog Thyroid hormone Receptor alpha (TRa) (AID 2283804)
In short: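 Reporter transcript induction, measured by RT-PCR with 6-FAM labelling and capillary electrophoresis, 24 hr after dosing transiently transfected HepG2 cells expressing a frog TRa-GAL4 fusion; medium contained 3 nM 6-alpha-fluorotestosterone; increase over DMSO scored.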

[13] = target: zebrafish Thyroid Hormone Receptor alpha (TRa), thraa (gene 30670) (UniProt Q98867); test: ATG_zfTRa_XSP1: Attagene TRANS-FACTORIAL Multi-Species (XSP1) HepG2 Assay for zebrafish Thyroid Hormone Receptor alpha (TRa) (AID 2283807)
In short: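 Reporter transcripts driven by a chimeric zebrafish TRa–Gal4 protein were measured by RT-PCR with fluorescent labelling and capillary electrophoresis. These came from transiently transfected HepG2 cells after 24 h chemical exposure, with 3 nM 6-alpha-fluorotestosterone added; baseline was DMSO.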

[14] = target: human Thyroid hormone Receptor beta (TRb), THRB (gene 7068) (UniProt P10828); test: ATG_hTRb_XSP1: Attagene TRANS-FACTORIAL Multi-Species (XSP1) HepG2 Assay for human Thyroid hormone Receptor beta (TRb) (AID 2283808)
In short: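 Readout is reporter mRNA induction measured by RT-PCR, fluorescent labelling and capillary electrophoresis, fitted upward relative to DMSO. Transiently transfected human HepG2 cells expressing NR-Gal4 chimeras were dosed for 24 h, medium containing 3 nM 6-alpha-fluorotestosterone.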

[15] = tested on: turtle Androgen Receptor (AR), gene 101947425; test: ATG_trAR_XSP1: Attagene TRANS-FACTORIAL Multi-Species (XSP1) HepG2 Assay for turtle Androgen Receptor (AR) (AID 2283786)
In short: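 Partial androgen stimulation is provided by 3 nM 6-alpha-fluorotestosterone in a multi-species trans-factorial panel expressing a turtle AR–GAL4 fusion in HepG2. After 24 h, reporter mRNA is measured by RT-PCR and capillary electrophoresis and fitted upward against DMSO.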

[16] = target: human Thyroid hormone Receptor alpha (TRa), THRA (gene 7067) (UniProt P10827); test: ATG_hTRa_XSP1: Attagene TRANS-FACTORIAL Multi-Species (XSP1) HepG2 Assay for human Thyroid hormone Receptor alpha (TRa) (AID 2283805)
In short: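 Reporter transcripts from the human TRa-Gal4 TRANS unit quantified by RT-PCR, fluorescent labeling and capillary electrophoresis after 24 hours of chemical exposure in transfected HepG2 cells; medium contains 3 nM 6-alpha-fluorotestosterone. Positive direction fit against DMSO.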

[17] = ATG_XTT_Cytotoxicity_XSP1: Cytotoxicity Assessment in the Attagene TRANS-FACTORIAL Multi-Species (XSP1) HepG2 Assay (AID 2283810)
In short: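 XTT viability readout taken at 24 hours post-dosing in HepG2 liver cells co-treated with 3 nM 6-alpha-fluorotestosterone. Signal loss relative to DMSO controls reflects cytotoxicity.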

[18] = ATG_M_32_XSP1: Attagene TRANS-FACTORIAL Multi-Species (XSP1) HepG2 Assay for M32 Transcription Factor (Internal Marker) (AID 2283799)
In short: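 Reporter transcripts from the M32 internal-control unit measured by RT-PCR, FAM labelling, HpaI digestion and capillary electrophoresis after 24 h compound exposure of transfected HepG2, 3 nM 6-alpha-fluorotestosterone included; DMSO baseline, positive-direction fit.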

Sequence of zebrafish Thyroid Hormone Receptor beta (TRb), thrb (gene 30607) (Q9PVE4 whole entry, looked up, the tested form may be a part): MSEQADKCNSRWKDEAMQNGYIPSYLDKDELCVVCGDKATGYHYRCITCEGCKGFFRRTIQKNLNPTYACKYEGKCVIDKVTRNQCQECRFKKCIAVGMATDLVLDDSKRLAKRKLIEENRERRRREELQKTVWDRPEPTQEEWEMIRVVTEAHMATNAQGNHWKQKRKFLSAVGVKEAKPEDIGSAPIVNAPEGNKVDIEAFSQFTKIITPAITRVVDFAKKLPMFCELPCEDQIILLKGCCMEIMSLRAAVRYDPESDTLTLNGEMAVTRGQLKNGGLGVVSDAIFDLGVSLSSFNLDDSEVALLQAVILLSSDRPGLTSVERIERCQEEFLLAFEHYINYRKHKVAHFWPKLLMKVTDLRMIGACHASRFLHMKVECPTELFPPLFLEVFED
Sequence of mouse Peroxisome Proliferator-activated Receptor gamma (PPARg), Pparg (gene 19016) (P37238 whole entry, looked up, the tested form may be a part): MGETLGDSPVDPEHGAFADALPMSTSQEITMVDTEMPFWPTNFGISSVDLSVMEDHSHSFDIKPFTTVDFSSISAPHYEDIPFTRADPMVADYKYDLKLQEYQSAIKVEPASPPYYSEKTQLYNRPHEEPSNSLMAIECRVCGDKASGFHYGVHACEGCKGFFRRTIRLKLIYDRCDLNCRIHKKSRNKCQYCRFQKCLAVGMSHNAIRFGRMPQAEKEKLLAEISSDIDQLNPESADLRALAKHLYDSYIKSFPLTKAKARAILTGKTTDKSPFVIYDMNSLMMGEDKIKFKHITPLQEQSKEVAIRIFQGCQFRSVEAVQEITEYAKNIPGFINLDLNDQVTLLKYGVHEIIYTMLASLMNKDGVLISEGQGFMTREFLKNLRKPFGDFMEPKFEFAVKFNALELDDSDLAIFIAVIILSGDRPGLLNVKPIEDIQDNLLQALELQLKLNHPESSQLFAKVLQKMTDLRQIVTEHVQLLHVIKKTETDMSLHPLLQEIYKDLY
Sequence of Nuclear receptor subfamily 1 group I member 2 (Mus musculus) (O54915 whole entry, looked up, the tested form may be a part): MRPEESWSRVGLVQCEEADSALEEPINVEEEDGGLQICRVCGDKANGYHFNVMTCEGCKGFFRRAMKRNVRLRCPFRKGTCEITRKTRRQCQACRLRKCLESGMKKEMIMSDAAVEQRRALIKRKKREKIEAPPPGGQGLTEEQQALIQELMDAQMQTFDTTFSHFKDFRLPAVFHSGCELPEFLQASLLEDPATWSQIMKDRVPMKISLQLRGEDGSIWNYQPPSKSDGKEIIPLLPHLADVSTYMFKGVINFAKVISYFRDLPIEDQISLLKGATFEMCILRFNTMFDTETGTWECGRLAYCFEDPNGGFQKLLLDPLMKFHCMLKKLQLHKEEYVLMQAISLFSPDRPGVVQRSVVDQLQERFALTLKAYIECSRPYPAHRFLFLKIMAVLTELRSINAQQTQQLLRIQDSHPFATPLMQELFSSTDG
Sequence of Peroxisome proliferator-activated receptor gamma (Homo sapiens) (P37231 whole entry, looked up, the tested form may be a part): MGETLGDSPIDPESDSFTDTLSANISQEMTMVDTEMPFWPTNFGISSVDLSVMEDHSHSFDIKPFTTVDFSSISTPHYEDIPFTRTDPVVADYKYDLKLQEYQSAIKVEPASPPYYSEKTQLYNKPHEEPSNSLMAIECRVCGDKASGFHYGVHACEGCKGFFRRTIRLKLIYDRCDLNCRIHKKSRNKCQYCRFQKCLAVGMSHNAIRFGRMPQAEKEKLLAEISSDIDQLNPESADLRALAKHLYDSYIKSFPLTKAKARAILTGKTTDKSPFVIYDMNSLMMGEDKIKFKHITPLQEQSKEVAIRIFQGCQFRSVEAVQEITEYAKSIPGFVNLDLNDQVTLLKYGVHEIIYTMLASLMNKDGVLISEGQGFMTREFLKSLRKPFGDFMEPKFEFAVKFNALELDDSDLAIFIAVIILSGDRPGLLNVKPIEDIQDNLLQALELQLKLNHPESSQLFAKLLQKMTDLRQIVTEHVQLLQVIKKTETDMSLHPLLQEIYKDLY
Sequence of human Thyroid hormone Receptor beta (TRb), THRB (gene 7068) (P10828 whole entry, looked up, the tested form may be a part): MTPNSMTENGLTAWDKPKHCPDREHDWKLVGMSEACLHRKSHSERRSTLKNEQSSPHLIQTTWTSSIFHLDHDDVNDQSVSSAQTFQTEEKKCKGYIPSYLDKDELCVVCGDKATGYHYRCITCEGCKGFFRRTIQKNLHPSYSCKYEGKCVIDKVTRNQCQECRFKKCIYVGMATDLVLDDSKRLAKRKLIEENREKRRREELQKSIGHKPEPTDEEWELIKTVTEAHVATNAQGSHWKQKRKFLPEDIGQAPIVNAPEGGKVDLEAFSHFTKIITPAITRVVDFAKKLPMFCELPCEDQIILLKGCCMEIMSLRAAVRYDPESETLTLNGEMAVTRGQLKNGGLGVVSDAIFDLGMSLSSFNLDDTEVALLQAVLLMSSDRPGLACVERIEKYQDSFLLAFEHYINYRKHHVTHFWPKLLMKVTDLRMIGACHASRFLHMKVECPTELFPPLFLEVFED
Sequence of Estrogen receptor beta (Homo sapiens) (Q92731 whole entry, looked up, the tested form may be a part): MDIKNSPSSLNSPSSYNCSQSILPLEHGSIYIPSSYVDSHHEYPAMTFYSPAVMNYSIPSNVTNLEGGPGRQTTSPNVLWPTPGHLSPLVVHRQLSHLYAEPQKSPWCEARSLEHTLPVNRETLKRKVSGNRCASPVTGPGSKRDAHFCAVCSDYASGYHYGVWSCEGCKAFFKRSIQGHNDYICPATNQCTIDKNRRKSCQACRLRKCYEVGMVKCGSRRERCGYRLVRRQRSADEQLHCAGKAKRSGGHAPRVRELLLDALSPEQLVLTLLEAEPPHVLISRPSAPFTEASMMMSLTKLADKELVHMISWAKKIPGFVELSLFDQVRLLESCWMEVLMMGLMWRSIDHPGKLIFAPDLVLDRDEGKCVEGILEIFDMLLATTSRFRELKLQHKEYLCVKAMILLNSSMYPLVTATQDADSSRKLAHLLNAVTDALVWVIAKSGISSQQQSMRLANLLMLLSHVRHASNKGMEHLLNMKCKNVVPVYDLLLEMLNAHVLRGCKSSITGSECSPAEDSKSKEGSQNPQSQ
Sequence of zebrafish Thyroid Hormone Receptor alpha (TRa), thraa (gene 30670) (Q98867 whole entry, looked up, the tested form may be a part): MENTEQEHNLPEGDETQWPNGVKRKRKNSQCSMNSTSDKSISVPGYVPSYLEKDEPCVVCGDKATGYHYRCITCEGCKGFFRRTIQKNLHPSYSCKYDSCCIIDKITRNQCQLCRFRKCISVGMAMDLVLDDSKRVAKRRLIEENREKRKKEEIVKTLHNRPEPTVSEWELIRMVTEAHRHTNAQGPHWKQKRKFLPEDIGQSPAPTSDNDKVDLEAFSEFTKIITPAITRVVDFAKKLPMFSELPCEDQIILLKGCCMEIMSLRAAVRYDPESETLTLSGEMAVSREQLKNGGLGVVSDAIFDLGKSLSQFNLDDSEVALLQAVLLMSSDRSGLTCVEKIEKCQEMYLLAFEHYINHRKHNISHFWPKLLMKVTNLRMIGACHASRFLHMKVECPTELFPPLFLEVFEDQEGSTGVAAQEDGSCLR
Sequence of AR (gene 367) (P10275 whole entry, looked up): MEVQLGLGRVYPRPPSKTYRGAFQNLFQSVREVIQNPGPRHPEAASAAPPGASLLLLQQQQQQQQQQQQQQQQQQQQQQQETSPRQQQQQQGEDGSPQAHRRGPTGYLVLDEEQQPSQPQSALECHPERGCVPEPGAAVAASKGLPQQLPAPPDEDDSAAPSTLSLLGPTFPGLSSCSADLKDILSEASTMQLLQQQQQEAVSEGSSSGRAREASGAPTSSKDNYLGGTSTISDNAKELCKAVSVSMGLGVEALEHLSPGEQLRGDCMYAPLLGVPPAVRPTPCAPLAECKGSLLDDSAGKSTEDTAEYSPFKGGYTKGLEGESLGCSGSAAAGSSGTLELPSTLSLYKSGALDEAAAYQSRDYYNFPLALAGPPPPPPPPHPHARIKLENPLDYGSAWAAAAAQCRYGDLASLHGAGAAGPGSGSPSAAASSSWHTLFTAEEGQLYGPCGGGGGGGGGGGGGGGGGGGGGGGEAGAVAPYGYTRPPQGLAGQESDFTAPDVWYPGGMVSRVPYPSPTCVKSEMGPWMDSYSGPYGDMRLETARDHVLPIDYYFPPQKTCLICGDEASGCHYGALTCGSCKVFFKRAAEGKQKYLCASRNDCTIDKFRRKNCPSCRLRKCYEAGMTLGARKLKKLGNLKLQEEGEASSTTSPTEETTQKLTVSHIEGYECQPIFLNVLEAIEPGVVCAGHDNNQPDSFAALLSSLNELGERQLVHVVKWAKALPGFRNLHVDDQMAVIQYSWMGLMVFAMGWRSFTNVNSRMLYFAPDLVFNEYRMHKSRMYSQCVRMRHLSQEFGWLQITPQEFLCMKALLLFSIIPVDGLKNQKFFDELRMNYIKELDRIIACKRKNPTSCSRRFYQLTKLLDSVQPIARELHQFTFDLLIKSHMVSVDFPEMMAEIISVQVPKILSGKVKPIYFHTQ
Sequence of frog Thyroid hormone Receptor alpha (TRa), thra-a (gene 397942) (P15204 whole entry, looked up, the tested form may be a part): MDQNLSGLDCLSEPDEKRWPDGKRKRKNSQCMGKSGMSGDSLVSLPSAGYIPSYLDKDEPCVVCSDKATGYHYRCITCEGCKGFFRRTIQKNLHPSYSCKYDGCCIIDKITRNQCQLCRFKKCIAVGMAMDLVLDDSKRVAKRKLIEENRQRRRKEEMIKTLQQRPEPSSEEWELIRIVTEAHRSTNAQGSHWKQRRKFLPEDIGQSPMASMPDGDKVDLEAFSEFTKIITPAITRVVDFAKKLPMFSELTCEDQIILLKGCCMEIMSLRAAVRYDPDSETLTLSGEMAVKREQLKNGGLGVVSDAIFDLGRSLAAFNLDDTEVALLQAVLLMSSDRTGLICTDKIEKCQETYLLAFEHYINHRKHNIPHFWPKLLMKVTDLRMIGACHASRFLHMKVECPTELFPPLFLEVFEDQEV

CCN(Cc1c(F)cccc1Cl)c1c([N+](=O)[O-])cc(C(F)(F)F)cc1[N+](=O)[O-]
AC50 [1]: 50 µM (active)

CC(C)CCCCCCc1ccc(O)cc1
AC50 [1]: 81.2 µM (active) | AC50 [2]: 246 nM (active) | outcome [3]: inactive | outcome [4]: inactive | outcome [5]: inactive | outcome [6]: inactive | AC50 [7]: 15.9 µM (active) | outcome [8]: inactive | outcome [9]: inactive | outcome [10]: inactive

CN(C)C(=O)Nc1ccc(Cl)c(Cl)c1
outcome [1]: inactive | AC50 (AR (gene 367)): 40.8 µM (active)

C[C@]12C[C@H](O)[C@H]3[C@@H](CCC4=CC(=O)CC[C@@]43C)[C@@H]1CC[C@@H]2C(=O)CO
AC50 [1]: 80 µM (active)

C#CCOC(=O)[C@@H](C)Oc1ccc(Oc2ncc(Cl)cc2F)cc1
AC50 [1]: 76 µM (active)

CC(C)(C)[C@@H](O)[C@@H](Cc1ccc(Cl)cc1)n1cncn1
outcome [1]: inactive

c1ccc2[nH]c(-c3cscn3)nc2c1
AC50 (AR (gene 367)): 50 µM (active)

Oc1ccc(C(c2ccc(O)cc2)C(Cl)(Cl)Cl)cc1
outcome [1]: inactive | outcome [2]: inactive | outcome [11]: inactive | outcome [3]: inactive | outcome [4]: inactive | outcome [5]: inactive | outcome [6]: inactive | outcome [7]: inactive | outcome [8]: inactive | outcome [12]: inactive | outcome [9]: inactive | outcome [13]: inactive | outcome [14]: inactive | outcome [10]: inactive

O=C(c1ccc(O)cc1O)c1ccc(O)cc1O
AC50 [1]: 50 µM (active) | outcome [15]: inactive | AC50 (AR (gene 367)): 26.3 µM (active) | AC50 [2]: 227 nM (active) | outcome [3]: inactive | outcome [4]: inactive | outcome [5]: inactive | outcome [7]: inactive | outcome [12]: inactive | outcome [16]: inactive | outcome [13]: inactive | outcome [14]: inactive | outcome [10]: inactive | outcome [17]: inactive

C=CCOC(Cn1ccnc1)c1ccc(Cl)cc1Cl (stereo not given)
outcome [1]: inactive | AC50 [2]: 7530 nM (active) | outcome [3]: inactive | outcome [4]: inactive | outcome [18]: inactive | AC50 [5]: 100 µM (active) | outcome [6]: inactive | AC50 [7]: 9.81 µM (active) | AC50 [8]: 948 nM (active) | outcome [12]: inactive | outcome [13]: inactive | outcome [14]: inactive | outcome [17]: inactive

O=C(c1ccccc1)C1CCCCC1
outcome (AR (gene 367)): inactive

CCOC(=O)C(C)Oc1ccc(Oc2cnc3cc(Cl)ccc3n2)cc1 (stereo not given)
outcome [1]: inactive

Cc1nn(C)c(Oc2ccccc2)c1C=NOCc1ccc(C(=O)OC(C)(C)C)cc1
AC50 [1]: 0.0346 µM (active) | AC50 (AR (gene 367)): 12.7 µM (active)

CCNc1nc(N)nc(Cl)n1
outcome [1]: inactive

CCCOC(=O)c1ccc(C(=O)OCCC)nc1
outcome (AR (gene 367)): inactive

CCOC(=O)C(C)Oc1ccc(Oc2nc3ccc(Cl)cc3o2)cc1 (stereo not given)
AC50 (AR (gene 367)): 42.6 µM (active)
